Measured values as given in PubChem BioAssay (NCATS).
Results filed as inconclusive are left out. A number with no mark means an inactive call. The source made the active and inactive calls. Calls come from the whole dose curve; as a rule, active = well fitted inhibition curve with a large enough effect; inconclusive = small, poorly fitted or top-dose-only effect; inactive = flat fitted curve, though single readings scatter.

assay: BET inhibitor-based combinations targeting novel dependencies in MECOM-rearranged (r) AML: AML-191 cell line (AID 2202236; note: nearly all actives have a fitted effect of over 35% in size;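 for viability (% of control): plate controls were vehicle wells for no effect and wells without cells for full effect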); conditions: AML-191 viability, CellTiter-Glo luminescence, 48 h; series mostly up to 46 µM; viability (% of control): at the top concentration
Description: Ecotropic viral insertion site 1 (EVI1) is located on chromosome 3q26.2 as part of the MECOM (MDS and EVI1 complex) locus. Under normal hematopoiesis, EVI1 is a regulator of hematopoietic stem cell maintenance and self-renewal and EVI1 levels decrease as the cells differentiate. In approximately 5-10% of de novo acute myeloid leukemia (AML) EVI1 is aberrantly expressed, including Chromosomal inv(3)(q21;q26.2) or t(3;3)(q21;q26.2) alterations (MECOM-r) that account for about 50% of AML with EVI1 overexpression 31. AMLs with high levels of EVI1 have a poor prognosis and an overall survival time averaging between 10-14 months. EVI1 overexpression confers resistance in leukemia cells, highlighting the need to develop new targeted therapies for EVI1 overexpressing AMLs.
Here, we performed an unbiased chemical drug screening by evaluating the single agent activity of a collection of 2,480 oncology-focused, approved and investigational drugs (NCATS Mechanism Interrogation Plates, MIPE v5.0) against a panel of seven AML cell lines. These included four MECOM-r cell-lines (AML-191, AML-194, UCSD-AML1 and HNT-34) and three non-MECOM-r AMLs (MV4-11, OCI-AML3 and SET-2). Exploiting the mechanistic redundancy built in the library, we identified target-level sensitivities in MECOM-r AML cells and relative activity as compared to other AML subtypes.
A collection of 2480 mechanistically annotated dugs (MIPE v5.0) was used to screen four 3q26.2 rearranged AML cell lines and three non-3q26.2 rearranged AML cell lines. This library purposely exploits redundancy by including multiple inhibitors of key onco-targets, while simultaneously encompassing mechanistic diversity, targeting more than 800 distinct mechanisms of action. Briefly, cells were seeded in 5 uL of growth media using a Multidrop Combi dispenser into 1536 well white polystyrene tissue culture treated plates (Corning) at a density of 500cells/well. For each cell-line, for each of the 2480 drugs in MIPE v5.0 library, an 11-point dose curve was generated via a 1536 pin-tool. Plates were incubated for 48 hr at standard incubator conditions, covered by a stainless steel gasketed lid to prevent evaporation. Cell viability was determined by luminescence based, Cell Titer Glo assay (Promega). In detail, 3 uL of Cell Titer Glo were added to each well and plates were incubated at room temperature for 15 min with a stainless-steel lid in place. Luminescence readings were taken using a Viewlux (PerkinElmer) with a 2 s exposure time per plate. Compound dose-response curves were normalized to DMSO and empty well controls on each plate. Quantitative drug activity data from dose-response curves was determined utilizing area Under the Curve (AUC) and Z-transformed AUC (Z-AUC, a mean-centering transformation applied to each individual cell-line screened).
Potency is the fitted concentration of half-maximal effect.

SMILES | viability (% of control) | Potency
CC1=NN(c2ccc(C(=O)O)cc2)C(=O)/C1=C/c1ccc(-c2cc(C)c(C)cc2[N+](=O)[O-])o1 | 102% | 
O=C1CC[C@H](N2Cc3c(OCc4ccc(CN5CCOCC5)cc4)cccc3C2=O)C(=O)N1 | 111% | 
Cc1c(F)ccc(C(=O)Nc2cc([N+](=O)[O-])ccc2N2CCN(C)CC2)c1Cl | 104% | 
C/C(=C\c1csc(C)n1)[C@@H]1C[C@@H]2O[C@]2(C)CCC[C@H](C)[C@H](O)[C@@H](C)C(=O)C(C)(C)[C@@H](O)CC(=O)N1 |  | 0.0235 µM (active)
COc1cc(C(C)C)c2c(c1)S(=O)(=O)N(COc1cc(=O)n3cccc(OCCN4CCCCC4)c3n1)C2=O |  | 29.5 µM (active)
O=C(O)CCCCN(CCc1ccccc1OCc1ccc(CCc2ccccc2)cc1)Cc1ccc(C(=O)O)cc1 | 104% | 
COc1cc(F)ccc1-c1ncnc(Nc2cccc(CS(C)(=N)=O)c2)n1 (stereo not given) |  | 0.662 µM (active)
COc1cc(Nc2ncc(F)c(Nc3ccc4c(n3)N(COP(=O)(O)O)C(=O)C(C)(C)O4)n2)cc(OC)c1OC |  | 3.72 µM (active)
C=C1CCC[C@]2(C)C=C3OC(=O)C(C)=C3C[C@@H]12 | 108% | 
Cc1cc(C(=O)Nc2cc(Nc3ccc4c(/C=C/c5ccccn5)n[nH]c4c3)ccc2F)n(C)n1 |  | 16.6 µM (active)
Cc1ccc(NC(=O)c2ccc3c(c2)OCCO3)cc1NC(=O)c1ccc2nc(OCCN3CCCC3)ccc2c1 |  | 0.162 µM (active)
Nc1cc(COc2c(Cl)cc(C[C@H](N)C(=O)O)cc2Cl)c2oc(-c3ccccc3)nc2c1 |  | 20.9 µM (active)
N=C1S/C(=C\c2ccc(-c3ccc4c(c3)C(=O)NC4=O)o2)C(=O)N1c1ccc(Br)cc1 | 107% [at 15.6 µM] | 
O=C(NCc1ccccc1)c1csc(Nc2ccncn2)n1 |  | 18.6 µM (active)
CC(C)c1c(-c2ccccc2)nc2c(C#N)c[nH]n2c1=O | 108% | 
CS(=O)(=O)c1ccc([C@@H](CC2CCCC2)C(=O)Nc2nccs2)cc1 | 79.3% | 
CN(C)c1ccc(Nc2nc(N)n(C(=O)c3c(F)cccc3F)n2)cc1 |  | 18.6 µM (active)
NC(=O)C1=C(O)[C@@]2(O)C(=O)C3=C(O)c4c(O)cccc4C[C@H]3C[C@H]2CC1=O |  | 7.42 µM (active)
COc1ccc(/C=C\c2cc(OC)c(OC)c(OC)c2)cc1O |  | 0.0132 µM (active)
Nc1ccn([C@@H]2O[C@H](CO)[C@@H](O)[C@H]2O)c(=O)n1 | 96.1% | 

SMILES | viability (% of control) | Potency
COCCNCc1ccc(-c2cc3nccc(Oc4ccc(NC(=S)NC(=O)Cc5ccc(F)cc5)cc4F)c3s2)nc1 |  | 2.35 µM (active)
O=c1ncccn1[C@@H]1O[C@H](CO)[C@@H](O)[C@H]1O | 99.6% | 
CC(c1cc2ccccc2s1)N(O)C(N)=O (stereo not given) | 102% | 
c1ccc2c(Cc3c[nH]c4ccccc34)c[nH]c2c1 | 102% | 
CC(=O)N1c2ccc(-c3ccc(C(=O)O)cc3)cc2[C@H](Nc2ccc(Cl)cc2)C[C@@H]1C |  | 0.468 µM (active)
CC[C@]12C=CCN3CC[C@@]4(c5cc([C@@]6(C(=O)OC)CC7C[C@@H](C(C)(F)F)CN(Cc8c6[nH]c6ccccc86)C7)c(OC)cc5N(C)[C@H]4[C@@](O)(C(=O)OC)[C@@H]1OC(C)=O)[C@@H]32 (stereo not given in full) |  | 0.372 µM (active)
COc1ccc(S(=O)(=O)NCc2ccc(C(=O)NCCc3ccc(Cl)cn3)cc2)cc1 | 98.3% | 
N=C(N)c1ccc2nc(-c3cc(CC(=O)N[C@@H](CC(=O)O)C(=O)O)cc(-c4cc(S(N)(=O)=O)ccc4O)c3O)[nH]c2c1 | 111% | 
CC(C)(S)[C@@H](N)C(=O)O | 111% [at 5.12 µM] | 
C[C@@]1(c2ncncc2F)NC(=O)c2cc(-c3cn[nH]c3)ccc21 |  | 20.9 µM (active)
CCC(=O)OCC(=O)C1(OC(=O)CC)C(C)CC2C3CCC4=CC(=O)C=CC4(C)C3(F)C(O)CC21C (stereo not given) | 19.8% | 
CCOC(=O)c1ccc(C#Cc2ccc3c(c2)C(C)(C)CCS3)nc1 |  | 8.33 µM (active)
C=CC(=O)Nc1cc2c(Nc3ccc(F)c(Cl)c3)ncnc2cc1C#CC(C)(C)N1CCN(C)CC1 |  | 4.68 µM (active)
CNCCCOc1cc(F)c(-c2c(Cl)nc3ncnn3c2N[C@@H](C)C(F)(F)F)c(F)c1 |  | 0.0934 µM (active)
O=C(O)CCC=CCC[C@@H]1[C@H](N2CCCCC2)[C@@H](O)C[C@@H]1OCc1ccc(-c2ccccc2)cc1 | 103% | 
O=c1[nH]c(=O)n([C@H]2C[C@H](O)[C@@H](CO)O2)cc1F |  | 0.263 µM (active)
COc1cc(/C=C/C(=O)CC(=O)/C=C/c2ccc(O)c(OC)c2)ccc1O |  | 16.6 µM (active)
COc1ccc2c(c1OC)C(=O)OC2[C@H]1c2c(cc3c(c2OC)OCO3)CCN1C (stereo not given in full) |  | 13.2 µM (active)
Nc1nc(OC(c2ccc(-c3cccc(F)c3)cc2)C(F)(F)F)cc(-c2ccc(C[C@H](N)C(=O)O)cc2)n1 (stereo not given in full) | 114% | 
COc1cccc2c1C(=O)c1c(O)c3c(c(O)c1C2=O)C[C@@](O)(C(C)=O)C[C@@H]3O[C@H]1C[C@H](N)[C@H](O)[C@H](C)O1 |  | 0.186 µM (active)
